Test results reported in the supplement of paper PMC6555819.

How the values were obtained:
Experiment in all cases: PBM binding z-score (relative to random genomic background probes); higher = stronger binding; sequences stand for … in GC…GCGATTGACAGCGTAGAATGAAGG
[1] = test system: FXR:RXRa (NR concentration 270 nM, RXRa partner concentration 90 nM)
Procedure, shortened: (§1)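 Probes were double-stranded and carried 34-nt variable regions with direct-repeat seeds, single-nucleotide variants, half-site ablations and random human genomic background sequences, printed on custom Agilent 4×180K protein-binding microarrays. Arrays were incubated 1 h with ligand-free nuclear receptor dimers in PBS pH 7.4, 2% milk, 0.02% Triton X-100, 1 mM DTT, 0.2 mg/mL BSA and 0.4 mg/ml salmon testes DNA. Antibodies against each partner (one per run) detected binding, and scanned fluorescence was regression-normalized. Binding z-scores use the random background probes as reference.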

[2] = test system: LXRa:RXRa (NR concentration 270 nM, RXRa partner concentration 90 nM)
Procedure, shortened: as §1

[3] = test system: LXRa homodimer (NR concentration 270 nM)
Procedure, shortened: as §1

[4] = test system: LXRb:RXRa (NR concentration 270 nM, RXRa partner concentration 90 nM)
Procedure, shortened: as §1

[5] = test system: LXRb homodimer (NR concentration 270 nM)
Procedure, shortened: as §1

[6] = test system: PPARa:RXRa (NR concentration 270 nM, RXRa partner concentration 90 nM)
Procedure, shortened: as §1

[7] = test system: PPARg:RXRa (NR concentration 180 nM, RXRa partner concentration 90 nM)
Procedure, shortened: as §1

[8] = test system: PPARg:RXRa 270nM:90nM, anti-RXR (NR concentration 270 nM, RXRa partner concentration 90 nM)
Procedure, shortened: as §1

[9] = test system: PPARg:RXRa 30nM:10nM, anti-RXR (NR concentration 30 nM, RXRa partner concentration 10 nM)
Procedure, shortened: as §1

[10] = test system: PPARg:RXRa 90nM:30nM, anti-RXR (NR concentration 90 nM, RXRa partner concentration 30 nM)
Procedure, shortened: as §1

[11] = test system: PPARg:RXRa DBDmut IVT, anti-RXR (DBD mutation: RXRa K156A/R161A, NR concentration 270 nM, RXRa partner concentration 90 nM)
Procedure, shortened: as §1

[12] = test system: PPARg:RXRa IVT, anti-PPARg (NR concentration 270 nM, RXRa partner concentration 90 nM)
Procedure, shortened: as §1

[13] = test system: PPARg DBDmut:RXRa IVT, anti-PPARg (DBD mutation: PPARg1 K132A/R137A, NR concentration 270 nM, RXRa partner concentration 90 nM)
Procedure, shortened: as §1

[14] = test system: PPARg DBDmut IVT, anti-PPARg (DBD mutation: PPARg1 K132A/R137A, NR concentration 270 nM)
Procedure, shortened: as §1

[15] = test system: PPARg homodimer (NR concentration 180 nM)
Procedure, shortened: as §1

[16] = test system: PXR:RXRa (NR concentration 270 nM, RXRa partner concentration 90 nM)
Procedure, shortened: as §1

[17] = test system: PXR homodimer (NR concentration 270 nM)
Procedure, shortened: as §1

[18] = test system: RARa:RXR (NR concentration 270 nM, RXRa partner concentration 90 nM)
Procedure, shortened: as §1

[19] = test system: RARa homodimer (NR concentration 270 nM)
Procedure, shortened: as §1

[20] = test system: RARb:RXRa (NR concentration 270 nM, RXRa partner concentration 90 nM)
Procedure, shortened: as §1

Sequence | PBM binding z-score [1] | PBM binding z-score [2] | PBM binding z-score [3] | PBM binding z-score [4] | PBM binding z-score [5] | PBM binding z-score [6] | PBM binding z-score [7] | PBM binding z-score [8] | PBM binding z-score [9] | PBM binding z-score [10] | PBM binding z-score [11] | PBM binding z-score [12] | PBM binding z-score [13] | PBM binding z-score [14] | PBM binding z-score [15] | PBM binding z-score [16] | PBM binding z-score [17] | PBM binding z-score [18] | PBM binding z-score [19] | PBM binding z-score [20]
CGAACGAGGGCATGAGTTAATAGCAAATGCCGAT | 0.396 | 0.206 | -0.633 | 0.117 | -0.921 | 1.49 | 1.64 | 1.98 | 0.666 | 1.58 | 2.98 | 2.1 | -0.0604 | 0.0299 | -0.39 | 0.548 | 0.0291 | 0.254 | -0.352 | 1.89
TGAATGAAGTTATAAGATCAGGGAACGTTGCAAA | -0.521 | -0.697 | -0.369 | -0.457 | -0.454 | -0.296 | 0.116 | -0.239 | 0.157 | -0.0808 | -1.2 | -0.333 | 0.559 | 0.214 | -0.63 | -0.502 | -0.359 | -0.42 | 0.115 | -1.82
CCTAGCAGGCCTATCTGGGTCACTCAAGGCTTGA | 0.317 | 0.546 | -0.58 | 0.838 | -1.2 | 3.07 | 1.7 | 2.01 | -0.0826 | 1.15 | 3.65 | 4.63 | -0.467 | -0.863 | 0.541 | 0.789 | -0.468 | 1.38 | -0.645 | 0.909
CCTAGCACGCCAGGGTCACTCAAGCATTTCGCTT | 1.59 | 1.52 | -0.519 | 1.79 | -1.1 | 2.81 | 0.36 | 0.763 | -0.35 | -0.137 | -0.508 | 0.0216 | -0.715 | -1.26 | 0.342 | 2.48 | -0.243 | 2.55 | -0.31 | 2.44
GTACCAAGGTGAATAGGACGTTGATGAGTAGGCG | 0.0663 | -0.214 | 0.103 | -0.344 | -0.664 | 0.537 | 1.07 | 0.126 | 0.338 | 0.55 | 1.26 | 1.93 | 0.467 | 0.284 | 0.583 | -0.246 | -0.00267 | -0.0237 | 0.381 | 1.14
CCTGGTAGGTCAATGGTCAGCTAAAGCAGCTCGC | 3.32 | 2.64 | 0.425 | 1.98 | 0.463 | 3.77 | 6.52 | 6.4 | 4.37 | 6.53 | 4.64 | 5.35 | 0.462 | -0.453 | 2.06 | 1.29 | 0.146 | 2.11 | 1.12 | 3.63
CGTCGAAGTTCAAGGTAACGTAACAGAAAGCAGC | 2.59 | 2.34 | -0.0774 | 1.38 | -0.503 | 2.51 | 1.18 | 1.48 | 0.235 | 0.847 | -0.377 | 0.326 | 0.134 | -0.191 | 0.722 | 2.28 | 0.897 | 1.5 | -0.214 | 3.38
GTAACGAGGGCATTCGAGTTGATAGCATGGCGAT | 1.83 | 1.91 | -0.134 | 0.286 | -0.321 | 1.72 | 1.12 | 0.912 | 0.115 | 0.712 | 3.16 | 2.66 | 0.308 | -0.0825 | -0.229 | 3.76 | 2.23 | 0.683 | -0.277 | 1.89
TCTGATAGGTCAGTTGGTCAGCTAACGAGCTGCC | 2.27 | 2.12 | 0.378 | 1.59 | 0.846 | 2.67 | 1.19 | 2.4 | 2.52 | 2.3 | 2.34 | 2.26 | -0.134 | 1.25 | 1.43 | 0.816 | -0.173 | 1.01 | -0.0552 | 3.63
TCGAGTAGGTTAATCGGGGCATTCAGCCAACATA | 0.0036 | 0.53 | -0.187 | 0.859 | -0.245 | 1.72 | 0.726 | 1.54 | 1.04 | 1.31 | 3.25 | 3.08 | 0.341 | -0.256 | 0.811 | 0.519 | -0.134 | 0.933 | -0.986 | 0.81
ATCGATAGGTCGAAGGTGAGTATACCCACCCGAA | 0.952 | 0.85 | -0.301 | 0.557 | -0.268 | 2.9 | 4.53 | 5.41 | 3.58 | 5.43 | -0.27 | 1.54 | 0.544 | -0.0222 | 0.323 | 0.78 | 0.0246 | 2.02 | -0.0833 | 1.76
TAGCCTAGGTCATTCAGGGGCCAGTATAGAAAGC | 4.58 | 3.73 | 0.785 | 3.2 | 0.97 | 3.78 | 1.97 | 2.59 | 0.55 | 1.45 | 1.64 | 2.89 | -0.179 | 0.357 | 1.37 | 2.57 | -0.0401 | 2.74 | -0.372 | 3.79
GCTGCTAGGTCAGGTTGGTCAGCTGACGGGTACG | 1.19 | 0.902 | -0.423 | 0.356 | -0.106 | 1.26 | 0.207 | 1.04 | -0.528 | 0.514 | 2.92 | 2.16 | 0.00411 | -0.207 | 1.24 | 0.407 | -0.471 | 0.946 | -0.516 | 3.17
CCTAGTTGGTCATGGTCACACACGCTATAGGTAC | -0.0474 | 0.0849 | 0.431 | 0.71 | 0.175 | 0.348 | 1.04 | 0.761 | 0.167 | 0.467 | 1.53 | 1.72 | 0.378 | 0.935 | 0.845 | 0.223 | 0.732 | 0.207 | 1.39 | 1.46
CGAACGAGGGCATCAGTTGATAGCAAATGCCGAT | 0.292 | 0.0604 | -0.396 | 0.107 | -0.651 | 1.19 | 1.1 | 0.934 | -0.0649 | 0.293 | 2.85 | 1.94 | -0.013 | -0.142 | -0.115 | 0.166 | 0.152 | 0.224 | -0.261 | 2.03
